# Screening data (PubChem BioAssay)
# Only a selection was taken, and hits are over-represented in it overall.
# ERK EGF inh – EGF-driven ERK pathway inhibition | HEK293-V1b, EGF-stimulated phospho-ERK AlphaScreen | Potency, µM (series often up to 11.5 µM), usual class: inhibitors | 130,000 tested, 0.41% active | AID 1454; active = well fitted inhibition curve with a large enough effect; also: nearly all actives have a fitted effect of over 55% in size
#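 Readout: AlphaScreen signal for phosphorylated ERK in lysed HEK293 cells stably expressing V1b. Stimulus 25 nM EGF, 5 min, following 30 min compound exposure. Data scaled to DMSO basal and full EGF activation.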
# A number is an active result; – = inactive; ! = a repeat was not active.
SMILES,ERK EGF inh
O=C(CNC(=O)c1ccccc1Br)N/N=C/c1ccc(O)cc1,–
COc1ccc(Nc2nc(-c3ccc4c(c3)NC(=O)CO4)cs2)cc1,20µM
O=C1NN(c2ccccc2)C(=O)/C1=C/c1ccc(-c2ccc(Cl)c(C(=O)O)c2)o1,–
CCNc1ncc2nc(CCc3ccccc3)c(=O)n(C)c2n1,–
Oc1cc(-n2cccn2)c(O)cc1-n1cccn1,–
CCOC(=O)c1[nH]cnc1N=Nc1c(O)ccc2ccccc12,–
CCC(=O)/C=C1/Sc2ccc(OC)cc2N1CCO,–
COc1ccc(/C=C/C(=O)NC(=S)N2CCSCC2)cc1,–
O=C(O)c1cccc(Nc2ncnc3ccc(Br)cc23)c1,–
C[C@H](NC(=O)/C(C#N)=C/c1ccc(O)c(O)c1)c1ccccc1,–
CN(C)c1ccc(/C=C(/C(=O)c2ccc(Cl)cc2Cl)n2cncn2)cc1,–
Cc1cccc(C)c1OC[C@H](C)N,–
CCCC(CCC)=NNc1ccc(S(=O)(=O)Nc2ccccc2OC)cc1[N+](=O)[O-],14µM
COc1ccccc1N1CCN(/N=C/C=C/c2ccccc2[N+](=O)[O-])CC1,20µM
Cc1cc(C)nc(/N=C(\N)Nc2ccc(SC(F)F)cc2)n1,–
CCOc1ccc2nc(SCC(=O)NC(=O)C(C)C)sc2c1,–
O=C(CN1C(=O)NC(c2ccccc2)(c2ccccc2)C1=O)c1c[nH]c2ccccc12,–
C=CCN1C(=O)S/C(=C/c2ccc(Sc3nc4ccccc4[nH]3)o2)C1=O,25µM
CC(C)CC(=O)/C(=C\c1ccc(Cl)cc1Cl)n1cncn1,28µM
C=CCC(C)(O)c1ccsc1 (stereo not given),–
O=c1cnc2cnc(Oc3ccccc3)nc2n1C[C@H]1CCCO1,–
O=C(OC(c1ccccc1)c1nccc2ccccc12)c1cc([N+](=O)[O-])cc([N+](=O)[O-])c1 (stereo not given),15.8µM
Cc1ccc(CNC(=O)c2nn(C)c(C)c2[N+](=O)[O-])cc1,–
COC(=O)[C@H](Cc1ccccc1)NC(=O)O[C@@H]1C(=O)c2cc(OC)ccc2O[C@H]1c1cccc(OC)c1,–
N#CCCN(Cc1cccnc1)C(=S)NC(=O)C1CC1,–
SMILES,ERK EGF inh
Cc1ccc(-c2nc(NCc3ccco3)c3ccccc3n2)cc1,–
O=C(OC1Cc2c(O)cc(O)cc2OC1c1cc(O)c(O)c(O)c1-c1c(C2Oc3cc(O)cc(O)c3CC2O)cc(O)c(O)c1O)c1cc(O)c(O)c(O)c1 (stereo not given),–
O=c1[nH]c2ccccc2[n+]([O-])c1-c1ccccc1,–
Cc1cc(N/N=C2\CC(C)CC(C)(C)C2)nc2ccccc12 (stereo not given),–
CC/C=C\C/C=C\C/C=C\C/C=C\C/C=C\C/C=C\CCC(=O)NCCO,–
COc1ccccc1N1CCN(/N=C/c2cccc(OC)c2OC)CC1,–
COc1ccc(S(=O)(=O)N2CCOCC2)cc1Br,–
CCCn1nc(C(=O)OCC(=O)c2c(N)n(C)c(=O)n(C)c2=O)c2ccccc2c1=O,–
CCC(=O)NCCc1cc2ccc(C)c(C)c2[nH]c1=O,–
O=C(O)c1ccccc1C(=O)c1ccc(N2CCCC2)c([N+](=O)[O-])c1,–
CC1OC(OC2C(CO)OC(OC3C(CO)OC(O)C(O)C3O)C(O)C2O)C(O)C(O)C1NC1C=C(CO)C(O)C(O)C1O (stereo not given),–
O=C1C(Cl)=C(Nc2ccc3cn[nH]c3c2)C(=O)c2ccccc21,15.8µM
CCC(C)C(NC)C(=O)O (stereo not given),–
CCc1ccc(Nc2c([N+](=O)[O-])c(=O)oc3ccccc23)cc1,18µM
O=C1NN(c2ccccc2)C(=O)/C1=C/c1ccc(Sc2ccc(Cl)cc2)o1,28.2µM
O=C(Nc1ccc(Cl)c(S(=O)(=O)N2CCOCC2)c1)c1ccc(OCC2CCCO2)cc1 (stereo not given),14µM
O=C(c1ccc(CSc2nc3ccncc3[nH]2)cc1)N1CCCCCC1,–
COc1cc2c(cc1OC)C1(O)C(=O)c3ccc(O)c(C(=O)O)c3OC1CO2 (stereo not given),–
C[C@@H](C(=O)O)c1ccc(N2Cc3ccccc3C2=O)cc1,–
CCC(/C=C1\Sc2ccc(OC)cc2N1CCO)=C\c1sc2ccc(OC)cc2[n+]1CCO,14µM
CCOC(=O)Cc1csc(NC(=O)c2ccc(C)cc2)n1,–
COc1cc(O)c(C(CCN2CCN(c3ccccc3)CC2)c2ccc(N(C)C)cc2)c(OC)c1 (stereo not given),18µM
CC(NCCc1ccc(O)cc1)C(O)c1ccc(O)cc1 (stereo not given),–
O=Cc1sc(=O)n(Cc2cccc(C(=O)O)c2)c1Cl,–
COc1ccccc1/C=C/C(C)=O,–
SMILES,ERK EGF inh
Cc1nn(-c2nnc(NCc3ccccc3)nn2)c(C)c1Br,22.4µM
COc1ccc(C(=O)N2CCC3(CCCN(Cc4ccccc4OC)C3)CC2)cc1,–
O=C(c1ccc(CSc2nc3ccncc3[nH]2)cc1)N1CCN(c2cccc(Cl)c2)CC1,17.8µM
CCN1/C(=C2\C(=O)N(c3ccccc3)N=C2C)C=Cc2cc(C)ccc21,–
O=C(CNCc1cccc2ccccc12)Nc1ccccc1[N+](=O)[O-],–
CC1CC2(C)Oc3ccccc3C3OCC1(COC(=O)Nc1ccccc1)C(C)C32 (stereo not given),–
CCOc1cc(/C=C/c2cc(C(=O)O)c3ccccc3n2)ccc1O,–
Cn1c(O)c(C=Nc2ccc(N3CCOCC3)cc2)c(=O)n(C)c1=S,–
COc1ccc(NC(=O)CNC(=O)c2ccc([N+](=O)[O-])cc2)cc1,–
COc1ccc2c(c1O)C(=O)c1ccccc1C2=O,–
CC(C)C[C@@H](CC(=O)N[C@H](CC(=O)N[C@@H]1CCNC[C@H]1C(=O)N[C@H](CC(=O)N[C@@H](CCC(=O)O)CC(=O)O)CC(C)C)C(C)C)NC(=O)[C@@H]1CCCC[C@H]1N,–
c1ccc2c(NCC3CCCO3)nc(N3CCCCC3)nc2c1 (stereo not given),–
Cc1ccc2c(c1)CC[C@H]1CC(=O)CC[C@@]21C,–
Cc1csc(SCc2nc3scc(-c4ccccc4)c3c(=O)[nH]2)n1,–
O=C(c1ccccc1)c1cccn1CC(=O)N1CCc2ccccc2C1,–
